According to the supplement of paper PMC11417369:
± gives the standard deviation of the averaged measurements. In all, about 25,000 sequences were measured (“ln(normalized median fluorescence intensity)”: median about 8.9, highest 2% from about 10 on). What follows is part of a selection rich in the highest values, with near analogues and random picks from the rest.

Tested on: PfAP2-LT AP2 domain (GST-tagged)
Experiment: gcPBM binding intensity (ln(normalized median fluorescence intensity)); higher = stronger DNA binding
How it was run: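 In this array assay, P. falciparum DNA-binding domains with a GST tag, expressed in E. coli, were applied for 1 h to primer-extended double-stranded 36-bp intergenic genomic probes and negative controls on an Agilent 4 × 180k array. Bound protein was visualised with Alexa488 anti-GST antibody at 488 nm. Binding intensity is the highest Masliner-normalised natural-log median intensity across replicate spots of either probe orientation.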

| Sequence | gcPBM binding intensity (ln) |
| --- | --- |
| ATATTATATATGTATAGTACATATTATAAGAAAAAT [XGTACX_site3457] | 8.87 ± 0.65 |
| TCTTTTTAACAAAAAAAAAAAAAAAAAAAAAAATTA [CACACA_negctrl_site1637] | 7.96 ± 0.43 |
| AAACGTGCGTATATGTGTACGCATATATATATATAT [XGTACX_site5252] | 10.2 ± 0.34 |
| TAAAAAAATTCATGCACACGAAATAAAAAGCACCTT [CACACA_site4667] | 9.21 ± 0.3 |
| AAAAAAGAAAAAAGGACACACATAAATATACTCACG [CACACA_site2904] | 9.16 ± 0.48 |
| ATACAAAAAGTAAAAAGTACTTAACTAAATATATAA [XGTACX_site2335] | 8.74 ± 0.56 |
| CTGAGGAAGCTAATTACACACATGCATATTTTTTTT [CACACA_site2177] | 9.08 ± 0.28 |
| GTGTAAATATAATTAGTTTCACAAAACAAATATTTA [CACACA_negctrl_site717] | 8.61 ± 0.42 |
| TTTAAAAAAAAAAAAAAAAATTCTACATGTAATTTA [CACACA_negctrl_site1205] | 7.96 ± 0.41 |
| AACACAAGAACAGAACGTACACACACATATATATAT [XGTACX_site7347] | 9.84 ± 0.13 |
| AAAATACACGCATACACACACACACCCACCCATATA [CACACA_site639] | 10.4 ± 0.14 |
| ACCATATAAATAAACACACACACACCGATATATATA [CACACA_site5310] | 10.09 ± 0.085 |
| AGATAGATACATACACGTACATATATATATACACAT [XGTACX_site4755] | 9.18 ± 0.35 |
| AAAAAAAAAAAAAACACACACATATATATAATATAT [CACACA_site3172] | 9.37 ± 0.41 |
| TATATATATATGTGCACACCAATTGTATGTAATATA [CACACA_site3889] | 9.32 ± 0.2 |
| ATAAAAATATAATTGAGTACATATGAATAGTCCTAT [XGTACX_site6281] | 8.65 ± 0.42 |
| ATGCATATATTTATGTGTACATATATTTGTAGGGGG [XGTACX_site6063] | 10.2 ± 0.36 |
| ATTTCAAATTAATTTACACACTTCATACTAAAAGAC [CACACA_site3176] | 8.71 ± 0.4 |
| AAAAAAAAAAAACACACACACACACCCAAATATATA [CACACA_site150] | 10.22 ± 0.028 |
| ATATAATGTGTAGGCCGTATTTACGTTTGGCAATCA [CACACA_negctrl_site1130] | 8.99 ± 0.56 |

| Sequence | gcPBM binding intensity (ln) |
| --- | --- |
| TATCTCATAGTATACACACACACACGCGCACATATA [CACACA_site6917] | 10.1 ± 0.3 |
| CACACGCACGAACACACACACACACGCATATAAATA [CACACA_site6302] | 10.2 ± 0.3 |
| CATAAATACATACATACACACATATTTATATTTATA [CACACA_site7071] | 9.16 ± 0.4 |
| TTCCCATGTAATATTAAACACACACCCATATAACAC [CACACA_site7905] | 9.505 ± 0.078 |
| TGCCCTTTGGTTATAACACACATGCACACGTAAATA [CACACA_site7750] | 9.4 ± 0.23 |
| TAAATTATAATAAATACACACAAATTATAATTCTAT [CACACA_site3942] | 8.79 ± 0.37 |
| AAATAACACATATATACACACATATAACTATAATAT [CACACA_site7298] | 9.29 ± 0.4 |
| TTTTTTTTTTTTTTTTTTTTTTTCTTTATTTTTTTT [CACACA_negctrl_site703] | 8.16 ± 0.43 |
| AAAAAACAGACATACACACACACACCCATATATATA [CACACA_site3392] | 10.4 ± 0.21 |
| AATTTTCTACAAATGTGTACTAAATAAAATATTACT [XGTACX_site7175] | 8.63 ± 0.39 |
| TCTTGTATACGGCATGCATGTTAGCACATACGGACA [TGCATGCA_site146] | 8.9 ± 0.32 |
| GGTACATACAAACACACACACAAAAAAAAAAAAATA [CACACA_site1577] | 9.65 ± 0.4 |
| AAAATACATAAACACACACACACACCGATATATATA [CACACA_site9186] | 10.43 ± 0.092 |
| TATATATATATATACACACACACACCCATATATATA [CACACA_site2538] | 10.2 ± 0.3 |
| ACCATATAAATAAACACACACACACGGATATAAATA [CACACA_site7157] | 10.1 ± 0.2 |
| TATATATACATATACACACACACACCGATATATATA [CACACA_site8706] | 9.9 ± 0.29 |
| CACTAAAATAGACACACACACACACGGATATAAATA [CACACA_site7873] | 10.3 ± 0.29 |
| AAATTTGGCAAACACACACACACACCCACACCCACA [CACACA_site8095] | 10.4 ± 0.19 |
| TATTATATATATGGAAGTACAGGTATATCGTTTTTC [XGTACX_site3771] | 8.73 ± 0.4 |
| AAAAAAAAAAGACACACACACACAAATACATACACA [CACACA_site6472] | 10.2 ± 0.042 |

| Sequence | gcPBM binding intensity (ln) |
| --- | --- |
| TGATAAGAAAAAGACTTTTCCTTCTTACTTTCTATG [CACACA_negctrl_site782] | 8.55 ± 0.59 |
| TTTATTAATGGACACACACACACACCCAAAATAAAA [CACACA_site4294] | 10 ± 0.13 |
| TAAAAAATATTATATACACACAGTATAAAAAAAAAT [CACACA_site4012] | 8.95 ± 0.49 |
| TTGCCATTAATTTATACACACACATTTTAATTTTTT [CACACA_site8150] | 9.16 ± 0.39 |
| AATACAGACAGACACACACACAAAATAAAATACAAA [CACACA_site245] | 9.95 ± 0.38 |
| AATATCAATGATGTTACATGCAAGAGAATCCACAAA [TGCATGCA_site678] | 8.96 ± 0.42 |
| GCACACACAAAAAAAGCATGCATACTAGCTATTTTT [TGCATGCA_site18] | 9.37 ± 0.42 |
| ACAATTTATATTATATGTACTTAAAAAGTTCGTAAA [XGTACX_site6421] | 8.47 ± 0.27 |
| GATAATTATGGACACACACACACACCCACAACTAAA [CACACA_site8824] | 10.2 ± 0.35 |
| AAATTCCACCAACACACACACATATAAATAAATAAA [CACACA_site1233] | 9.86 ± 0.42 |
| AGTGAATATTACGAAACACACAAAAAAATACATTTC [CACACA_site511] | 9.09 ± 0.38 |
| TTTTTCTAATTATGCACACATATCAAAATATTCAAT [CACACA_site2749] | 8.79 ± 0.46 |
| TACATTTTATGCATTTGTACACAAATAAATAAATAA [XGTACX_site2652] | 8.49 ± 0.42 |
| GCATAAATCAAACACACACACATATATATATATATA [CACACA_site2422] | 10.3 ± 0.15 |
| ACCATTTGTAGGTAAACACACATTATTATTAATATC [CACACA_site2635] | 8.93 ± 0.4 |
| ACTATTAAAATGAATACACACAAATATAAAAATATA [CACACA_site4145] | 8.96 ± 0.5 |
| TACTAAGAAGTATTTACACACCAACAAGGCGAAAAA [CACACA_site2944] | 8.88 ± 0.44 |
| ATACGAAGTACGTACACACACTTATATGTTACTAAA [CACACA_site7812] | 9.26 ± 0.33 |
| TACACCCATGGACACACACACACGCATAAAAAAAAA [CACACA_site4933] | 9.85 ± 0.58 |
